# Data from PMC7862700, “An all-to-all approach to the identification of sequence-specific readers for epigenetic DNA modifications on cytosine”.
# Assays:
# Assay in all cases: DAPPL (digital affinity profiling via proximity ligation, sequencing); 10 mM Tris-HCl pH 7.5, 50 mM NaCl, 1 mM DTT, 4% glycerol, room temperature, 30 min; GST-TFs on glutathione beads, 16-mer random dsDNA library, 0.1% formaldehyde crosslink after washing; high values mean tight binding
# FLI1 = molecular target: T1, FLI1 (Homo sapiens, UniProt Q01543 1-452); details: protein: recombinant; tags: N-terminal GST; dsDNA, one strand shown
# T1 sequence: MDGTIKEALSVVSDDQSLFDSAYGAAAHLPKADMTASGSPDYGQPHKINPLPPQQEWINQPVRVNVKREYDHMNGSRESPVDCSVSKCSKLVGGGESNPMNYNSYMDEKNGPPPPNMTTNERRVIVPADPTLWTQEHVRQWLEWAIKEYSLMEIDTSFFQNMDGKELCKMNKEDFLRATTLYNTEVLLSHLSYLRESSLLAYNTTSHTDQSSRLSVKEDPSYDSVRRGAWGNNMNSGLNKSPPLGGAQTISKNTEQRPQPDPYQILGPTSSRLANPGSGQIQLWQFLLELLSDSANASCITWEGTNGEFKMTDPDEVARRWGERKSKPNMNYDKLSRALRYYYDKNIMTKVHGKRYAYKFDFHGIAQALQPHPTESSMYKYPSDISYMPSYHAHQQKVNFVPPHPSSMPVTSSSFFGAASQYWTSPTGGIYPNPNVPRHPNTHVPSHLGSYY
# Method in brief: (§1)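 GST fusions of human transcription factors were expressed in yeast and captured with glutathione beads. Once given DNA barcodes and pooled alongside a tag-only sample, they were incubated for 30 min at room temperature with 200 nmole of a random double-stranded 16-mer DNA library in Tris/NaCl/DTT/glycerol buffer, then washed, crosslinked (0.1% formaldehyde), proximity-ligated, PCR-amplified and sequenced on an Illumina NextSeq500. The binding signal of each hexamer is its read frequency for a factor divided by its frequency for the tag-only sample.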
# ELK1 = molecular target: T2, ELK1 (Homo sapiens, UniProt P19419 1-428); details: protein: recombinant; tags: N-terminal GST; dsDNA, one strand shown
# T2 sequence: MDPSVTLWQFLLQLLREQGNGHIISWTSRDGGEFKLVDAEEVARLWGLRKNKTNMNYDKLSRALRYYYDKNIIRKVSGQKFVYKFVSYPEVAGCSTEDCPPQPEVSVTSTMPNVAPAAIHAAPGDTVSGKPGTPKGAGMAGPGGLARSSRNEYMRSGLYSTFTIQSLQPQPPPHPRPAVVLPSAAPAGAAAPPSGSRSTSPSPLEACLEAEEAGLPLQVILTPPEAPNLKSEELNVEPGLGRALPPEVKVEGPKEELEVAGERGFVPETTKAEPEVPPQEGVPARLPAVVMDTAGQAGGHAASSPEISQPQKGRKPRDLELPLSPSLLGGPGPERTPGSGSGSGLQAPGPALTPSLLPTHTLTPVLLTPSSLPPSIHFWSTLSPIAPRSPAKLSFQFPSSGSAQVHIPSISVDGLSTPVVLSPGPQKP
# Method in brief: as §1
# GABPA = molecular target: T3, GABPA (Homo sapiens, UniProt Q06546 1-454); details: protein: recombinant; tags: N-terminal GST; dsDNA, one strand shown
# T3 sequence: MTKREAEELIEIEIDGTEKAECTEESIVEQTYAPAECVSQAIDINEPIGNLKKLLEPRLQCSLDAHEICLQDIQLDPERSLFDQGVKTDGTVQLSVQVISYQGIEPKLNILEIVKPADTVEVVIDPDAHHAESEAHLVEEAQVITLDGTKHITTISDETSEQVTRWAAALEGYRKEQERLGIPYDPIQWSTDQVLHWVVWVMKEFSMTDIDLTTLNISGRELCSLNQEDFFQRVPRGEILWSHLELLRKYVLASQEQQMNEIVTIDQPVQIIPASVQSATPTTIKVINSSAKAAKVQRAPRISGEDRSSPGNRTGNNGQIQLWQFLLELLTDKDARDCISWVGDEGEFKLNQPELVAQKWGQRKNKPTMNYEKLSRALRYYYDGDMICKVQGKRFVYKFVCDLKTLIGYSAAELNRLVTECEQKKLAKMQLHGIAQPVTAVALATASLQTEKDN
# Method in brief: as §1
# ERG = molecular target: T4, ERG (Homo sapiens, UniProt P11308 1-479); details: protein: recombinant; tags: N-terminal GST; dsDNA, one strand shown
# T4 sequence: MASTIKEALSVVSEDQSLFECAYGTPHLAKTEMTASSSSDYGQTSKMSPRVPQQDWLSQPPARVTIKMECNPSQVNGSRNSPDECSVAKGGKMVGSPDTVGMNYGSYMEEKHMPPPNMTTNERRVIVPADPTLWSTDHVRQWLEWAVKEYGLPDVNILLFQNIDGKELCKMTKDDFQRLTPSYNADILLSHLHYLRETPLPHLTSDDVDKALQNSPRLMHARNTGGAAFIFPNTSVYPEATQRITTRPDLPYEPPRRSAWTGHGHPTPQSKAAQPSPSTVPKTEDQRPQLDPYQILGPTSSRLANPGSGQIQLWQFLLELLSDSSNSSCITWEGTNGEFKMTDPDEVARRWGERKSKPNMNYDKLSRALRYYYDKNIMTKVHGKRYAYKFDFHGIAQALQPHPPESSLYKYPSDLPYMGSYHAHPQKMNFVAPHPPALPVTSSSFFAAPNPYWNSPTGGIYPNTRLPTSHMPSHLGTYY
# Method in brief: as §1
# ELF1 = ELF1 (Homo sapiens, UniProt P32519 1-619); details: protein: recombinant; tags: N-terminal GST; dsDNA, one strand shown
# Method in brief: as §1
# EHF = molecular target: T5, EHF (Homo sapiens, UniProt Q9NZC4 1-300); details: protein: recombinant; tags: N-terminal GST; dsDNA, one strand shown
# T5 sequence: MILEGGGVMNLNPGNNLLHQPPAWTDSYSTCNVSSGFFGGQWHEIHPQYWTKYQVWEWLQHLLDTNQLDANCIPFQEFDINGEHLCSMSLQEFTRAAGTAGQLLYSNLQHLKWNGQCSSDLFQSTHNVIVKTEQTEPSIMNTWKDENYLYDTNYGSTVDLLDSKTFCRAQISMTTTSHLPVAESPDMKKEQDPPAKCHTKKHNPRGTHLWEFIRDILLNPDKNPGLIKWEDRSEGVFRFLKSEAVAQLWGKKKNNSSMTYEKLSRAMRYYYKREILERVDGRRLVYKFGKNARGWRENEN
# Method in brief: as §1
# SPI1 = SPI1 (Homo sapiens, UniProt P17947 1-270); details: protein: recombinant; tags: N-terminal GST; dsDNA, one strand shown
# Method in brief: as §1
# SPIB = SPIB (Homo sapiens, UniProt Q01892 1-262); details: protein: recombinant; tags: N-terminal GST; dsDNA, one strand shown
# Method in brief: as §1
# ELK3 = molecular target: T6, ELK3 (Homo sapiens, UniProt P41970 1-407); details: protein: recombinant; tags: N-terminal GST; dsDNA, one strand shown
# T6 sequence: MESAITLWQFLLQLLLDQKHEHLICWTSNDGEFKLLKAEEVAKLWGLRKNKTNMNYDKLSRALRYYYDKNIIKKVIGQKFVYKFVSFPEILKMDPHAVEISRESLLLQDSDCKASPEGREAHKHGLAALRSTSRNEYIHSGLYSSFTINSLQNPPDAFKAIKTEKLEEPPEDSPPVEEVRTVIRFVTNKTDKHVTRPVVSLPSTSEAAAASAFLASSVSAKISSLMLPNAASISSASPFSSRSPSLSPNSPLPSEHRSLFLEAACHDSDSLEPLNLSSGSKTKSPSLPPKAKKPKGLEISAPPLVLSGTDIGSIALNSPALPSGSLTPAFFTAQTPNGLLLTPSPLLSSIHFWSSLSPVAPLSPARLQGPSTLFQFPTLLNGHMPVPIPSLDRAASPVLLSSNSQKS
# Method in brief: as §1
# FEV = molecular target: T7, FEV (Homo sapiens, UniProt Q99581 1-238); details: protein: recombinant; tags: N-terminal GST; dsDNA, one strand shown
# T7 sequence: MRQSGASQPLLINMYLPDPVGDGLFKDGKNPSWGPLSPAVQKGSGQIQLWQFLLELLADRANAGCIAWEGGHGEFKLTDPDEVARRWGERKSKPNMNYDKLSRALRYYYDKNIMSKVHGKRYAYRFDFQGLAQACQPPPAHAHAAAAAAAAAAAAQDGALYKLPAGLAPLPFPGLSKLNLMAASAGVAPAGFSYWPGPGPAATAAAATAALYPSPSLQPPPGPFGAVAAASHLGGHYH
# Method in brief: as §1
# ETV5 = ETV5 (Homo sapiens, UniProt P41161 1-510); details: protein: recombinant; tags: N-terminal GST; dsDNA, one strand shown
# Method in brief: as §1
# HSF1 = HSF1 (Homo sapiens, UniProt Q00613 1-529); details: protein: recombinant; tags: N-terminal GST; chain copies: 3; dsDNA, one strand shown
# Method in brief: as §1
# SPIC = molecular target: T8, SPIC (Homo sapiens, UniProt Q8N5J4 1-248); details: protein: recombinant; tags: N-terminal GST; dsDNA, one strand shown
# T8 sequence: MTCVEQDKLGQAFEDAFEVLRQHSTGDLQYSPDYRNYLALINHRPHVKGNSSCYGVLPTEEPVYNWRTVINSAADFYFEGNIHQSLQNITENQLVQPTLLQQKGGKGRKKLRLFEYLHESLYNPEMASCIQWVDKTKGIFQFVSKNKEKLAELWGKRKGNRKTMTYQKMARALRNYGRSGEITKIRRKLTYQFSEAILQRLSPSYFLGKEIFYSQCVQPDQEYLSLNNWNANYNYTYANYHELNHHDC
# Method in brief: as §1
# ELF4 = ELF4 (Homo sapiens, UniProt Q99607 1-663); details: protein: recombinant; tags: N-terminal GST; dsDNA, one strand shown
# Method in brief: as §1
# ELK4 = molecular target: T9, ELK4 (Homo sapiens, UniProt P28324-2 1-405); details: protein: recombinant; tags: N-terminal GST; dsDNA, one strand shown
# T9 sequence: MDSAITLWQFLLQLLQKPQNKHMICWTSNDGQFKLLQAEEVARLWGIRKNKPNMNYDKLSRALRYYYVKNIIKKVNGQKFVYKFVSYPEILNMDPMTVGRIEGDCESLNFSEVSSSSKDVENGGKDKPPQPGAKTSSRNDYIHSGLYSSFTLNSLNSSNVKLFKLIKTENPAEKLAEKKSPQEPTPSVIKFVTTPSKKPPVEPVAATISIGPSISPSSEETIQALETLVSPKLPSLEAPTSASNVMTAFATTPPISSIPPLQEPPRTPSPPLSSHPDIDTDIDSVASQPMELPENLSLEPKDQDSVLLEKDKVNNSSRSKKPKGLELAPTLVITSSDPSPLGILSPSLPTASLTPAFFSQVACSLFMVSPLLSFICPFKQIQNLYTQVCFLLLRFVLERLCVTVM
# Method in brief: as §1
# ETV2 = molecular target: T10, ETV2 (Homo sapiens, UniProt O00321 1-342); details: protein: recombinant; tags: N-terminal GST; dsDNA, one strand shown
# T10 sequence: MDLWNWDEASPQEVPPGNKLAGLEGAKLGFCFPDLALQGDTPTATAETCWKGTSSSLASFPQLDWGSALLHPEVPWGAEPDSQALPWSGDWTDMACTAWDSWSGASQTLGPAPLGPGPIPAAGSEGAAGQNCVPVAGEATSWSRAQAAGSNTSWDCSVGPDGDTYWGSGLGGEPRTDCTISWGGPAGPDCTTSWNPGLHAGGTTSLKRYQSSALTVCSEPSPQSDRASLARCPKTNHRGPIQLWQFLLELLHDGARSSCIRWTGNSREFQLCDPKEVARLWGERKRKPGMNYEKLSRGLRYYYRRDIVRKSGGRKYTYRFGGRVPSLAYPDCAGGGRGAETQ
# Method in brief: as §1
# ELF3 = molecular target: T11, ELF3 (Homo sapiens, UniProt P78545 1-371); details: protein: recombinant; tags: N-terminal GST; dsDNA, one strand shown
# T11 sequence: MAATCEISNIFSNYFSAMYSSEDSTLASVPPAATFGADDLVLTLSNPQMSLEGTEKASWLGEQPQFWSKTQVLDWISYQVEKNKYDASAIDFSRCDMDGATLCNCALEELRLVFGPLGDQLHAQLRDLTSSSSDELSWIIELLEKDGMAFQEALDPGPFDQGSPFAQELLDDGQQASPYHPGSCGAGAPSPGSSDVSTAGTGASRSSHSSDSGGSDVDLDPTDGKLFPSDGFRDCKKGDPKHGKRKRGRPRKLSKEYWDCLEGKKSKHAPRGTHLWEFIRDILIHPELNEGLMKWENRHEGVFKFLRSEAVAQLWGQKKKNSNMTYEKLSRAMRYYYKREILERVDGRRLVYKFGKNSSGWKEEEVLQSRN
# Method in brief: as §1
# CRX = CRX (Homo sapiens, UniProt O43186 1-299); details: protein: recombinant; tags: N-terminal GST; dsDNA, one strand shown
# Method in brief: as §1
# ETV1 = ETV1 (Homo sapiens, UniProt P50549 1-477); details: protein: recombinant; tags: N-terminal GST; dsDNA, one strand shown
# Method in brief: as §1
# Sequence of ELF4 (Q99607 whole entry): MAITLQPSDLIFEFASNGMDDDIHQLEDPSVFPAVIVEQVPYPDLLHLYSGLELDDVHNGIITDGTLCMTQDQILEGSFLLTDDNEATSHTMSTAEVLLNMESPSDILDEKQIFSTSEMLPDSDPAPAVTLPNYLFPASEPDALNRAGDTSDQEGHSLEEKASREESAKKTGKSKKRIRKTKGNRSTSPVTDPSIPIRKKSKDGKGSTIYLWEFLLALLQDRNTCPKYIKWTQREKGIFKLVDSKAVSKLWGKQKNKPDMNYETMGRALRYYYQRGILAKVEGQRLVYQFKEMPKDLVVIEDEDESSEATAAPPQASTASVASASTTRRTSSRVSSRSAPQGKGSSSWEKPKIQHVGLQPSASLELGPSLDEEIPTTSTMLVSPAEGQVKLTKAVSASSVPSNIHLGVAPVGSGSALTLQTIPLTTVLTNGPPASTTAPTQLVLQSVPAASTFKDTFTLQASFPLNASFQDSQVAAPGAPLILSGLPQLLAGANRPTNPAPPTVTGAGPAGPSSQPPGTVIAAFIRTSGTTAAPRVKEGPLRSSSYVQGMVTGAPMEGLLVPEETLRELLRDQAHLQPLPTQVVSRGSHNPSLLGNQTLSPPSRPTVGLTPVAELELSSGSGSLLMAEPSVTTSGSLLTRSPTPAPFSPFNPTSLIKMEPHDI
# Sequence of ETV1 (P50549 whole entry): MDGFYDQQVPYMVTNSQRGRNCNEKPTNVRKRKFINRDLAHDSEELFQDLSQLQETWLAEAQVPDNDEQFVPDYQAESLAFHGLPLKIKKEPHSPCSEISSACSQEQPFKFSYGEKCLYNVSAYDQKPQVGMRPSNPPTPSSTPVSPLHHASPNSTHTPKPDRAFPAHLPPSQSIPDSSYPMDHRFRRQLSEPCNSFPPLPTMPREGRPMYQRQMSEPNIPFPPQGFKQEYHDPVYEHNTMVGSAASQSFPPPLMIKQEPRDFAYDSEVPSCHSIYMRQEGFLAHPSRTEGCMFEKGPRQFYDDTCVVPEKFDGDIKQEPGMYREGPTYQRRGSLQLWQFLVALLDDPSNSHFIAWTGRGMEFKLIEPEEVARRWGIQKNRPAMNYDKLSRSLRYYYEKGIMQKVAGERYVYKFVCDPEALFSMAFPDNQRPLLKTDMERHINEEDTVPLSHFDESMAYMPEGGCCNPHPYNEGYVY
# Sequence of SPIB (Q01892 whole entry): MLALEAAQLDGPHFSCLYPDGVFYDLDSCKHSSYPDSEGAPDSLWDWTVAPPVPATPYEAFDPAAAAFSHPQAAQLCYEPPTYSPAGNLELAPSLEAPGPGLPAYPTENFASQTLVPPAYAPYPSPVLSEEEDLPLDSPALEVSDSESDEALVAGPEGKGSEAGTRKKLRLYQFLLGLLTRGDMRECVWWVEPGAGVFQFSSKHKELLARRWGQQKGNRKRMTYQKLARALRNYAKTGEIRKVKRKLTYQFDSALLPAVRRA
# Sequence of ELF1 (P32519 whole entry): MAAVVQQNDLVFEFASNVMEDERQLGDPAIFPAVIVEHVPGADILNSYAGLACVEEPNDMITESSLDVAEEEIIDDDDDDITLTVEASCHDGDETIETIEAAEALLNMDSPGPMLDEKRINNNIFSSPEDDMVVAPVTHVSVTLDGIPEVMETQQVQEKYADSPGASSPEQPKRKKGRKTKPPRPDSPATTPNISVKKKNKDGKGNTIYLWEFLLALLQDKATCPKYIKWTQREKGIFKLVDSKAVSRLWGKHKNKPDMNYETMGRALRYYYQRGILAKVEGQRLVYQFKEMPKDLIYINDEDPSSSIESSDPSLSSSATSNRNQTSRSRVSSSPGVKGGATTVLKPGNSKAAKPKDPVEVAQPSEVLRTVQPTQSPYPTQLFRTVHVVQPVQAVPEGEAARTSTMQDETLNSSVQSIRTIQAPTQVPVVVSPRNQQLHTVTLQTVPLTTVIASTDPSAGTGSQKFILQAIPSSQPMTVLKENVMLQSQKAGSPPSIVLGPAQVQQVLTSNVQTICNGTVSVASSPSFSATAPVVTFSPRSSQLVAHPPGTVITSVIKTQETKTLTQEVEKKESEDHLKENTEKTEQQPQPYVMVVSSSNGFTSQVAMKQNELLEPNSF
# Sequence of HSF1 (Q00613 whole entry): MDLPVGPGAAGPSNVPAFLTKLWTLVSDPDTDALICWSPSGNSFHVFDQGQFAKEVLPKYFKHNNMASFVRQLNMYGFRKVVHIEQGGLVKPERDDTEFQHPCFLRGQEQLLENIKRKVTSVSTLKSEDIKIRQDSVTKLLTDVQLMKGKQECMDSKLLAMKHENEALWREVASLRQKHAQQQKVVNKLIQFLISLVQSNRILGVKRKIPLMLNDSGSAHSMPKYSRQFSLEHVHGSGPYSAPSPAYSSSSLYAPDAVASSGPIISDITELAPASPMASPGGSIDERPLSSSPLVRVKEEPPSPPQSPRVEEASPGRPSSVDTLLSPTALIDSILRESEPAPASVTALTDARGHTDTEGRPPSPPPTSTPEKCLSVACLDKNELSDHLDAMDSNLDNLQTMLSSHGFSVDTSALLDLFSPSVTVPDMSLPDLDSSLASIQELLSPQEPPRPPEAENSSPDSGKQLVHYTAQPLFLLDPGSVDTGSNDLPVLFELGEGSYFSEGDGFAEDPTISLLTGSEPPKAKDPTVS
# Sequence of ETV5 (P41161 whole entry): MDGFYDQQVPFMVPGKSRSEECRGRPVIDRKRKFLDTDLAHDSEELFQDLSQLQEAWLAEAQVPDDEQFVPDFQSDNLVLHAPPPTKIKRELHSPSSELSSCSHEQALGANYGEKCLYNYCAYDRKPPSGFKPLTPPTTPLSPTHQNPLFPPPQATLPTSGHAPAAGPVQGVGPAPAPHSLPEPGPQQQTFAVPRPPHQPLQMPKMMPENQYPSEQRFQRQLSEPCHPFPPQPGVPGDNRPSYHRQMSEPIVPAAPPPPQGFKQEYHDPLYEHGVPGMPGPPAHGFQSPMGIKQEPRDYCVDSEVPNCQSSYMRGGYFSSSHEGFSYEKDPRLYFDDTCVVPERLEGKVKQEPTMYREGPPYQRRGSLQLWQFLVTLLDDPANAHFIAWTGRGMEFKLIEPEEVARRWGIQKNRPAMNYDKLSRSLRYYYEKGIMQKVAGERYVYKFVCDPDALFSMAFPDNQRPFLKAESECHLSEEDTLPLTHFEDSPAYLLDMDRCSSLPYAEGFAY
# Sequence of CRX (O43186 whole entry): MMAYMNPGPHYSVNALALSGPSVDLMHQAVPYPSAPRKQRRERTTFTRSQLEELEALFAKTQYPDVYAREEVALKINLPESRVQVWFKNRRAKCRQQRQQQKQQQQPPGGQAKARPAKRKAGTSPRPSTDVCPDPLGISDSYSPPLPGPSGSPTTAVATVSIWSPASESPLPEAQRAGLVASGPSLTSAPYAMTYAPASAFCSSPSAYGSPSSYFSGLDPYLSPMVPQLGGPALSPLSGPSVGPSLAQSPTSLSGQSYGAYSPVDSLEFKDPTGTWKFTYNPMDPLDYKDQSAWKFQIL
sequence,measurement,setting,value
TCCTGC,binding signal,FLI1,"1.61 fold enrichment (6-mer frequency, TF over GST control)"
same,binding signal,ELK1,"1.8 fold enrichment (6-mer frequency, TF over GST control)"
same,binding signal,GABPA,"1.49 fold enrichment (6-mer frequency, TF over GST control)"
same,binding signal,ERG,"1.68 fold enrichment (6-mer frequency, TF over GST control)"
same,binding signal,ELF1,"1.66 fold enrichment (6-mer frequency, TF over GST control)"
same,binding signal,EHF,"1.53 fold enrichment (6-mer frequency, TF over GST control)"
same,binding signal,SPI1,"1.67 fold enrichment (6-mer frequency, TF over GST control)"
same,binding signal,SPIB,"1.81 fold enrichment (6-mer frequency, TF over GST control)"
same,binding signal,ELK3,"1.46 fold enrichment (6-mer frequency, TF over GST control)"
same,binding signal,FEV,"1.62 fold enrichment (6-mer frequency, TF over GST control)"
same,binding signal,ETV5,"1.83 fold enrichment (6-mer frequency, TF over GST control)"
same,binding signal,HSF1,"1.25 fold enrichment (6-mer frequency, TF over GST control)"
same,binding signal,SPIC,"1.68 fold enrichment (6-mer frequency, TF over GST control)"
same,binding signal,ELF4,"1.56 fold enrichment (6-mer frequency, TF over GST control)"
same,binding signal,ELK4,"1.36 fold enrichment (6-mer frequency, TF over GST control)"
same,binding signal,ETV2,"1.49 fold enrichment (6-mer frequency, TF over GST control)"
same,binding signal,ELF3,"1.75 fold enrichment (6-mer frequency, TF over GST control)"
same,binding signal,CRX,"1.26 fold enrichment (6-mer frequency, TF over GST control)"
same,binding signal,ETV1,"1.6 fold enrichment (6-mer frequency, TF over GST control)"
